{
  "source": "the supplement of paper PMC6555819",
  "data": [
    {"system": "LXRa homodimer (NR concentration 270 nM)", "assay": "PBM binding z-score (relative to random genomic background probes); higher = stronger binding; sequences stand for … in GC…GCGATTGACAGCGTAGAATGAAGG", "outline": "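The probes on custom Agilent 4×180K protein-binding microarrays were double-stranded, with 34-nt variable regions bearing direct-repeat seeds, single-nucleotide variants, half-site ablations and random human genomic background sequences. Incubation lasted 1 h with ligand-free nuclear receptor dimers in PBS pH 7.4, 2% milk, 0.02% Triton X-100, 1 mM DTT, 0.2 mg/mL BSA and 0.4 mg/ml salmon testes DNA. Antibodies against each partner (one per run) detected bound dimers, and fluorescence scans were regression-normalized. Binding z-scores take the random background probes as reference.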", "values": [
      {"sequence": "CGAACGAGGGCATGAGTTCATAGCAAATGCCGAT", "PBM binding z-score": 1},
      {"sequence": "GCTTGCAGGCCATTTGGGTCACTCAATGACGGGC", "PBM binding z-score": -0.325},
      {"sequence": "TGTCAAAGTTCAAACGTAACGTAAGTATCCACAC", "PBM binding z-score": 5.78},
      {"sequence": "TAGCCTAGGTCATCCAGGGGCCAGTATAGAAAGC", "PBM binding z-score": 0.176},
      {"sequence": "ATCACTAGGTAACAAGTTCAGTGAAAGAGAGGAC", "PBM binding z-score": 0.705},
      {"sequence": "ACTAGTTGGTCAGCAGAGGTCACACACAATTCGG", "PBM binding z-score": 4.06},
      {"sequence": "CATACAGGGTCAGCTAGGCCAGAGTGGGGACGGC", "PBM binding z-score": 0.0582},
      {"sequence": "TCTTGCAGATCAACAGGAGGTTAAGAAAGATCGA", "PBM binding z-score": 0.0202},
      {"sequence": "TCTGCTAGGTCAGTTGGTCTGCTAACGAGCTGCC", "PBM binding z-score": -0.897},
      {"sequence": "TCATATAGGTAAACAGGAGAAAGTCCGTAAGTTA", "PBM binding z-score": -0.02},
      {"sequence": "CGAACGAGCGCATGAGTTGATAGCAAATGCCGAT", "PBM binding z-score": -0.486},
      {"sequence": "GCTTACGGGTCAAAGGTTTTAGCATGAATAGAAT", "PBM binding z-score": 0.0126},
      {"sequence": "ACTTACGGGTCAACGAGGTTATATCACGCGTATA", "PBM binding z-score": 1.5},
      {"sequence": "CGAACGAGGGCATGAGTTGATATCAAATGCCGAT", "PBM binding z-score": -0.371},
      {"sequence": "TCTTGTAGATCAAAGGTTAAGAATGCCGAAGCCT", "PBM binding z-score": 0.248},
      {"sequence": "AGAGCGAGGGCAATGAGTTGATAGCACGGGTGGC", "PBM binding z-score": -0.331},
      {"sequence": "CTTACAGGGTCAGCTAGGCCAGAGTAGGGACGGC", "PBM binding z-score": -0.519},
      {"sequence": "TCATATACGTAAAGGTGAAAGTCGAACGATATGA", "PBM binding z-score": -0.0647},
      {"sequence": "TCTGCTAGGTCAACGATGGTCAGCTGATCTGCTA", "PBM binding z-score": -0.222},
      {"sequence": "TAGCCTAGGTCAGATCGGGCTAGTATACGCTATA", "PBM binding z-score": -0.52},
      {"sequence": "ATCTCTAGGTAAAAGATCAGTGAATCCCGAGGAT", "PBM binding z-score": 0.0922},
      {"sequence": "TAGCCTAGGTCATGGGCCATTATACCACGCGAAC", "PBM binding z-score": 0.43}
    ]}
  ]
}
